The list is not random: actives were taken first. Their share in the collection is about 18%.
IL-1B inflam inh: blocks inflammasome-driven IL-1 beta release | THP-1 LPS/ATP IL-1B secretion, AlphaLISA, 16 h; active compounds read low | activity change, % at 57.5 µM | hit rate 4.7% among 360,000; in the data active = activity change below about -50%; inconclusive = mostly about -30% to -49%
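Secreted IL-1B measured by AlphaLISA bead assay after 16 h compound exposure of THP-1 cells; compounds (final up to 57.5 uM) added 1 h before LPS (250 ng/mL) and ATP (1.25 mM) stimulation; lower signal means less secretion.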
CtBP-E1A blk: blocks the CtBP interaction with E1A | AlphaScreen GST-E1A/His-CtBP binding, 1536-well; active compounds read low | hit rate 0.49% among 340,000 | activity change, % (no concentration beside the values); in the data active = activity change below about -65%; inconclusive = mostly about -30% to -63%
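Homogeneous bead-based format: GST-tagged E1A captured on glutathione donor beads, His-tagged CtBP on nickel acceptor beads; compounds precede bead addition by 2 h at 37 °C.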
TDP1 cell noCPT: qHTS for Inhibitors of human tyrosyl-DNA phosphodiesterase 1 (TDP1): qHTS in cells in absence of CPT. AID 686978, 2013. hit rate 15% among 420,000. DT40 Tdp1-/- hTDP1 cells, no CPT, ATP luminescence, 48 h. Potency, µM (top dose mostly 46.2 µM), most hits filed as inhibitors; also: nearly all actives have a fitted effect of over 55% in size
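Compound effects on proliferation are scored in DT40 Tdp1-/-;hTDP1 cells in the absence of CPT. ATP levels (CellTiter-Glo luminescence) are recorded after a ≥48 hr, 37 °C incubation.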
TDP1 inh: blocks human tyrosyl-DNA phosphodiesterase 1; Q9NUW8; recombinant TDP1, AlphaScreen DNA substrate cleavage; Potency, µM (top dose mostly 130 µM), actives largely listed as inhibitors; hit rate 0.28% among 350,000; AID 485290; also: nearly all actives have a fitted effect of over 40% in size
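Signal: AlphaScreen proximity between streptavidin donor and anti-FITC acceptor beads on intact substrate. Reaction: Tdp1 1 nM, substrate 15 nM final, 5 min RT after 15 min compound preincubation.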
DT40 TDP1 CPT: DT40-hTDP1 cell growth loss with CPT; chicken DT40 Tdp1-/-;hTDP1 cells + 20 nM CPT, ATP luminescence, 48 h; Potency, µM (series often up to 46.2 µM), actives largely listed as inhibitors; hit rate 12% among 420,000; AID 686979; also: nearly all actives have a fitted effect of over 55% in size
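Chicken DT40 Tdp1-/- cells complemented with human TDP1, 400 cells/well, exposed to compounds plus 20 nM camptothecin for at least 48 h at 37 C; viability read as ATP content by CellTiter-Glo luminescence.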
Six1-Eya2 blk: inhibitors of human Six1/Eya2 interaction; AlphaScreen GST-Six1/His-Eya2 binding, biochemical; active compounds read low; hit rate 0.56% among 360,000; AID 651725; activity change, % (concentration not given with the values); in the data active = activity change below about -65%; inconclusive = mostly about -30% to -63%
Target sequence (O00167 whole entry, looked up): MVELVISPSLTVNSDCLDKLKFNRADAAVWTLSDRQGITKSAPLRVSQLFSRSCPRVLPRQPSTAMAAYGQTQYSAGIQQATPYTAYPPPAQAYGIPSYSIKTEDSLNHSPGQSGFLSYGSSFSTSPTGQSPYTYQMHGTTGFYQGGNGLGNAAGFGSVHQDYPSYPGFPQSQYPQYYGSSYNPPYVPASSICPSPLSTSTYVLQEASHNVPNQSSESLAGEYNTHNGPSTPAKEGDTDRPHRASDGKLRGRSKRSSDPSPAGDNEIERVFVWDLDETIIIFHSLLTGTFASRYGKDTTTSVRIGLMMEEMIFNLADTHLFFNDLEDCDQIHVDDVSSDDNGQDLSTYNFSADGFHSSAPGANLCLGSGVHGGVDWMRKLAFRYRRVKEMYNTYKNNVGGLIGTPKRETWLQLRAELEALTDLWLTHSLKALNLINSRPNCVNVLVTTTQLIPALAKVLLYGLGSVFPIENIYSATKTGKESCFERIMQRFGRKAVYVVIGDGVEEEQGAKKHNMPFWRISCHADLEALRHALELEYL
Target sequence (Q15475 whole entry, looked up): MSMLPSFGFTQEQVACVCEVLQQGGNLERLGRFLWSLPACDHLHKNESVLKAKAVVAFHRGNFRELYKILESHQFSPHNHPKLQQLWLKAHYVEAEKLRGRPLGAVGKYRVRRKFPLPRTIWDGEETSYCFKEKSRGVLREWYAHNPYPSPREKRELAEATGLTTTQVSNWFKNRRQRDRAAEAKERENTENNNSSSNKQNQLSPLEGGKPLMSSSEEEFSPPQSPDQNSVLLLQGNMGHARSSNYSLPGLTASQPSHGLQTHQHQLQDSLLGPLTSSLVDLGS
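Compounds are tested against tagged Six1 and Eya2 proteins bridged by glutathione donor and nickel acceptor beads; after a one-hour incubation at 37 °C without light, AlphaScreen emission is recorded.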
Numbers stand for hits; – = inactive; ? = inconclusive; · = not tested or not shown; [ ] = remark or other dose. Unless noted, calls follow the shape of the dose curve; as a rule, active = well fitted curve in the direction sought with a large enough effect; inconclusive = small, poorly fitted or top-dose-only effect, or another doubt; inactive = no such curve, though single readings can be large; an effect the other way counts as inactive or inconclusive.

SMILES | IL-1B inflam inh | CtBP-E1A blk | TDP1 cell noCPT | TDP1 inh | DT40 TDP1 CPT | Six1-Eya2 blk
CCN(C(=O)c1cnc(N2CCOCC2)c2ccccc12)c1cc(C)ccc1C | · | · | ? | – | 23.1µM | ·
COc1ccc(S(=O)(=O)N2CCCC(C(=O)NCc3ccco3)C2)cc1OC (configuration not stated) | – | – | – | – | – | –
Clc1ccc(-c2nc3c4ccccc4ccn3c2Cc2ccsc2)cc1 | – | – | 10µM | · | 10µM | –
CC1CC(C)CN(C(=O)COC(=O)c2cc3ccccc3oc2=O)C1 (configuration not stated) | – | – | – | – | – | –
NS(=O)(=O)c1ccc(NC(=O)COC(=O)CSc2n[nH]c(-c3ccccc3)n2)cc1 | – | – | – | – | – | –
CC(=O)O[C@@H]1CC2CCC1(C)C2(C)C (some centres not stated) | · | · | – | · | – | ·
COc1cc(C(=O)Nc2scc(-c3ccccc3)c2C(=O)O)cc(OC)c1OC | – | – | 13µM | · | ? | –
Cc1cc(N2CCN(C(=O)c3[nH]c(C(F)(F)F)nc3-c3ccccc3)CC2)c2ccccc2n1 | – | ? | 15µM | · | 16µM | ?
O=C(Nc1ccc(N2CCCC2)cc1)c1ccc2ccccc2c1 | – | – | – | – | – | –
CCCc1cc(=O)oc2cc(C)cc(OCC(=O)NCCN3CCOCC3)c12 | – | – | – | – | – | –
C(=C\c1ccccc1)/CN1CCN(C(c2cccs2)c2nnnn2Cc2ccccc2)CC1 (configuration not stated) | – | – | 20.6µM | · | ? | –
CC(NC(=O)CCc1ccccc1)c1ccc2c(c1)OCO2 (configuration not stated) | – | – | – | · | – | –
O=C(O)CN1CCN(Cc2ccc(F)cc2)C1=O | – | – | – | · | – | –
CC1=CC(C)(C)N(C(=O)CCl)c2cc(C)ccc21 | – | – | – | – | – | –
COC(=O)Nc1ccc2c(c1)N(C(=O)CCN1CCN3CCCC3C1)c1ccccc1S2 (configuration not stated) | – | – | ? | – | 13µM | –
CN1CCCC1CCNc1ccc2sc3ccccc3c(=O)c2c1 (configuration not stated) | -66 | ? | ? | · | ? | –
COc1ccc(-c2noc(N3CCC(C(=O)Nc4ccccc4OC)CC3)n2)cc1 | – | – | ? | · | ? | –
CCN(CC(=O)NC1CCS(=O)(=O)C1)S(=O)(=O)c1cc(C)ccc1C (configuration not stated) | – | – | – | – | – | –
CS(=O)(=O)Nc1cccc(-c2nc(NCCN3CCOCC3)c3ccccc3n2)c1 | · | · | ? | – | – | ·
CCOc1ccc(S(=O)(=O)N2CCN(c3ccc(C)cc3C)CC2)c2ccccc12 | · | · | · | – | · | ·
C[C@@H](C(=O)N1CCN(C(=O)OC(C)(C)C)CC1)n1cc(-c2cn([C@@H](C)C(=O)N3CCN(C(=O)OC(C)(C)C)CC3)nn2)nn1 | · | · | · | – | · | ·
COc1ccc(N(CC2CO2)S(=O)(=O)c2ccccc2)cc1 (configuration not stated) | -69 | – | ? | – | ? | –
C[C@@H]1COC(=O)[C@@H](Cc2ccc(F)cc2)C/C=C\C[C@H](CC(=O)N(CCO)Cc2ccccc2)C(=O)N1 | – | – | ? | – | ? | –
C[N+]1(CC#CC(O)(c2ccccc2)c2ccccc2)CCCC1 | – | – | – | – | – | –
COc1ccc(CCN(C(=S)Nc2ccccc2)C2CC(=O)N(c3ccccc3)C2=O)cc1 (configuration not stated) | – | – | ? | – | ? | –
CCOC(=O)C(=Cc1ccc(OCc2ccc([N+](=O)[O-])cc2)c(OC)c1)C(=O)OCC | -101 | – | 15µM | – | 13µM | –
O=C(c1cc2ccccc2oc1=O)N1CCCN(C(=O)c2cc3ccccc3oc2=O)CC1 | – | – | – | · | – | –
Cc1nc2c(C(=O)N3CCCCC3)cnn2c(C)c1Cc1ccccc1F | – | – | 15.8µM | – | ? | –
COc1ccc(OC)c(C2c3[nH]c4ccccc4c3C[C@H]3C(=O)N(C4CC4)CC(=O)N23)c1 (some centres not stated) | – | · | – | · | – | –

Screening data (PubChem)
